The record followed here is PubChem BioAssay (Tox21).

Assay [1] can be described thus: A CellTox Green Cytotoxicity Assay to monitor cytotoxicity in HepG2 cells - 8 hour (AID 1224890). Note: nearly all actives have a fitted effect of over 45% in size. The method in brief: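 Continuous culture of HepG2 cells with a membrane-impermeant DNA dye; rising fluorescence marks dead cells. Compound exposure lasted up to 40 h at 37 C, with reads every 8 h from 0 h.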
The nature of assay [2]: qHTS assay to identify small molecule antagonists of the estrogen receptor alpha (ER-alpha) signaling pathway using the BG1 cell line in the presence of 0.1 nM 17-beta-estradiol - cell viability counter screen (AID 1259241). Note: nearly all actives have a fitted effect of over 40% in size. The method in brief:
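Cytotoxicity counter-screen: live-cell protease activity measured by fluorescence (30 min reagent step) in the same wells. Cells were VM7Luc4E2 with endogenous ER-alpha and ERE-driven luciferase, treated 22 hr at 37C alongside 0.1 nM 17beta-estradiol final.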
A general note: In qHTS, concentration-response curves come from the screen itself.

Assay [3] is described as follows: qHTS assay to identify small molecule antagonists of the androgen receptor (AR) signaling pathway using the MDA cell line in the presence of 0.5 nM R1881 - cell viability counter screen (AID 1259242). Note: nearly all actives have a fitted effect of over 45% in size. Note: potency is the fitted concentration of half-maximal effect. A digest of the protocol:
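Fluorescence from CellTiter-Fluor, which reports protease activity of live cells, was read 30 min after reagent addition to MDA-kb2 cells that had been incubated 16 hr with compound and 0.5 nM R1881.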

Assay [4] concerns the target Estrogen receptor (Homo sapiens) (UniProt P03372). Kind of assay: qHTS assay to identify small molecule antagonists of the estrogen receptor alpha (ER-alpha) signaling pathway using the BG1 cell line in the presence of 0.1 nM 17-beta-estradiol (AID 1259244). Note: nearly all actives have a fitted effect of over 50% in size. Note: potency is the fitted concentration of half-maximal effect. The method in brief: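 Quantitative high-throughput screen in VM7Luc4E2 cells: compound plus 0.1 nM E2 (final), 22 h, 37C, 5% CO2; ONE-Glo added, 30 min room temperature, luminescence measured.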

Assay [5] in a line: qHTS assay to identify small molecule phospholipidosis (PLD) inducers (AID 1259344; active = well fitted curve in the direction sought with a large enough effect; an effect the other way counts as inactive or inconclusive). The method in brief: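 Fluorescent phospholipid staining (LipidTOX Red) measured by automated microscopy in fixed HepG2 cells after 24 h treatment; nuclei counterstained with Hoechst 33342; amiodarone as reference inducer.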
The nature of assay [6]: qHTS assay to identify small molecule HDAC inhibitors (AID 1259364). Note: nearly all actives have a fitted effect of over 45% in size. Note: potency is the fitted concentration of half-maximal effect. The method in brief:
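Endogenous HDAC class I/II activity was measured in wild-type HCT-116 cells by HDAC-Glo luminescence after 2 h compound treatment.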

A short description of assay [7]: qHTS assay to identify small molecule HDAC inhibitors - cell viability counter screen (AID 1259365). Note: series mostly up to about 92 µM; nearly all actives have a fitted effect of over 50% in size. A digest of the protocol:
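CellTiter-Glo luminescence (30 min, room temperature) reported viability after a 2 h compound exposure at 37 C. Cells: wild-type HCT-116, 1,500 per well, seeded the night before.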

Assay [8] in a line: qHTS assay to identify small molecule agonists of the sonic hedgehog signaling (Shh) pathway - cell viability counter screen (AID 1259366). Note: nearly all actives have a fitted effect of over 50% in size. Note: potency is the fitted concentration of half-maximal effect. The method in brief:
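Cytotoxicity counter screen: CellTiter-Fluor reagent added after 23 h compound exposure, then 1 h at 37C and fluorescence read. Cells were 3T3 Gli1-Luc, seeded 2,000 per well and dosed 4 h post-plating.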

Assay [9] is described as follows: qHTS assay to identify small molecule antagonists of the sonic hedgehog signaling (Shh) pathway - cell viability counter screen (AID 1259367). Note: nearly all actives have a fitted effect of over 55% in size. Note: potency is the fitted concentration of half-maximal effect. A digest of the protocol: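 Using CellTiter-Fluor, viability of Gli1-Luc reporter 3T3 cells is read by fluorescence in the wells used for the Shh luciferase assay. Treatment lasts 23 hr with conditioned medium, then reagent 1 hr at 37C.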

Assay [10] concerns the target Androgen receptor (Homo sapiens) (UniProt P10275). Kind of assay: qHTS assay to identify small molecule antagonists of the androgen receptor (AR) signaling pathway using the MDA cell line in the presence of 0.5 nM R1881 (AID 1259243). Note: nearly all actives have a fitted effect of over 50% in size. Note: potency is the fitted concentration of half-maximal effect. The method in brief: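 Inhibition of R1881 (0.5 nM final) induced reporter signal was measured in human MDA-kb2 cells; note the MMTV promoter also responds to GR. Exposure lasted 16 hr at 37C.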

SMILES strings stand for the structures. Unmarked numbers belong to inactive results. Records with an inconclusive call do not appear. The source made the active and inactive calls. Unless noted, calls come from the whole dose curve; as a rule, active = well fitted curve in the direction sought with a large enough effect in the repeat runs; inconclusive = weak or mixed curves; inactive = no such curve, though single readings can be large; an effect the other way counts as inactive or inconclusive.

Sequence of Estrogen receptor (Homo sapiens) (P03372 whole entry, looked up): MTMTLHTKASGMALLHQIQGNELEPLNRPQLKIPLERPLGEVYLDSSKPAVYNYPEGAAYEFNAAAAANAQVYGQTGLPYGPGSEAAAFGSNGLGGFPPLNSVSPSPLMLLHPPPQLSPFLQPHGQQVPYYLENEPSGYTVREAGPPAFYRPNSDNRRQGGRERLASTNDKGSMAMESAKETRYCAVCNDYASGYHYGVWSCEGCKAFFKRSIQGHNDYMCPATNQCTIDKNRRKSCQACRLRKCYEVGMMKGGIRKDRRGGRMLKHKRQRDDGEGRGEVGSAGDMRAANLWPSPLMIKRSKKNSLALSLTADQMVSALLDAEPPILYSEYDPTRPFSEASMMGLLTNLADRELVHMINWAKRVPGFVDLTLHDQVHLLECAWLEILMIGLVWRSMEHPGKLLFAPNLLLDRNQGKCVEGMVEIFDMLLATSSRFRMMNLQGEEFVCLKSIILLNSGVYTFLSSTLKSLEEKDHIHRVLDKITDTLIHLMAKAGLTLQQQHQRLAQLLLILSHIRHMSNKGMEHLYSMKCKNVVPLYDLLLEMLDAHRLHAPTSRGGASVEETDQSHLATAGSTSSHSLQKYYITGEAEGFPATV
Sequence of Androgen receptor (Homo sapiens) (P10275 whole entry, looked up): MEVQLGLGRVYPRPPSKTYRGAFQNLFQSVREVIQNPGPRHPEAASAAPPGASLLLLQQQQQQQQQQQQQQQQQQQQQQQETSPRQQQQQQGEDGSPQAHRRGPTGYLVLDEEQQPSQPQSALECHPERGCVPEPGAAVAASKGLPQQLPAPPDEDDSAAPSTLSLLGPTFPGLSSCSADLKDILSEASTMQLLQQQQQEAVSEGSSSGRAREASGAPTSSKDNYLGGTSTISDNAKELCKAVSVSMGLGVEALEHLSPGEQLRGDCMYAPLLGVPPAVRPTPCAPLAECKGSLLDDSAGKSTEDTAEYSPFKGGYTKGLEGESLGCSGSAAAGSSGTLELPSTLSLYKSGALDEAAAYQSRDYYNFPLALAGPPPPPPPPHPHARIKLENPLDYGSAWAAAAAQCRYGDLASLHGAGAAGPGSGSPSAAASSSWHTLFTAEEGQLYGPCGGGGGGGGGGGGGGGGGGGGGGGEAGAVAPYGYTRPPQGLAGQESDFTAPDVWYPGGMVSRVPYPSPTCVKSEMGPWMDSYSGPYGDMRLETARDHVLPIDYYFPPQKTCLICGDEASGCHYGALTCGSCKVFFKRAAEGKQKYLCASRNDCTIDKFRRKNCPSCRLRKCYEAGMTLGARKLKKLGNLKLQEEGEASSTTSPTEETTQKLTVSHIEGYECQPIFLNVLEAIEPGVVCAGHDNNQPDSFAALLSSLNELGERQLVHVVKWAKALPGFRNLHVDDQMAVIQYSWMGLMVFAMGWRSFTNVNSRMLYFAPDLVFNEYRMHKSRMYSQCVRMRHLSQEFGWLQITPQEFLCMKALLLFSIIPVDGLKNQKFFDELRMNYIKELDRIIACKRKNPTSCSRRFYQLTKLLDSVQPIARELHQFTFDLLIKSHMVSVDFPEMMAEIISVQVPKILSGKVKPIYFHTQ

Take `CC(C)(C)C(=O)C(Oc1ccc(Cl)cc1)n1ccnc1` (stereo not drawn): the Potency entry in assay [1], in assay [2], in assay [3], in [4], in assay [6] and in assay [7] was “inactive” each time. Also, the Potency result in assay [8] and in assay [9] was “inactive” in each case. The result in assay [5] was inactive.

In the case of `CC(=O)[C@H]1CC[C@H]2[C@@H]3C[C@H](C)C4=CC(=O)CC[C@]4(C)[C@H]3[C@@H](O)C[C@]12C`, the Potency result in assay [1], in assay [2], in assay [3], in [10], in assay [7] and in [9] was “inactive” in each case.

With `C1COCO1`, the Potency entry in assay [1], in assay [2], in [3], in assay [4], in assay [6] and in [7] was “inactive” in each case. The Potency entry in assay [8] and in assay [9] was “inactive” each time.

Regarding `Cc1ccc(Nc2nccc(N(C)c3ccc4c(C)n(C)nc4c3)n2)cc1S(N)(=O)=O`, the Potency entry in assay [1], in assay [2], in [3], in assay [7] and in [9] was “inactive” throughout. Also, in assay [10], the Potency is 11.9 µM (active).

As for `O=C(O)C(Cc1cc(I)c(O)c(I)c1)c1ccccc1` (stereo not drawn), the Potency entry in [1], in [2], in assay [3], in assay [4], in assay [6] and in assay [7] was “inactive” in each case. Moreover, the Potency result in assay [8] and in assay [9] was “inactive” throughout.

Regarding `CC1(C)O[C@@H]2C[C@H]3[C@@H]4CCC5=CC(=O)C=C[C@]5(C)[C@H]4[C@@H](O)C[C@]3(C)[C@]2(C(=O)CO)O1`, the Potency result in [1], in assay [2], in assay [3], in [4], in assay [6] and in assay [7] was “inactive” in each case. Also, the Potency entry in assay [8] and in assay [9] was “inactive” each time. Further, the result in assay [5] was inactive.

In the case of `CN1Cc2cc(C(=O)N3CCC(C4CCNCC4)CC3)ccc2N[C@@H](CC(=O)O)C1=O`, the Potency entry in assay [1], in assay [2], in assay [3], in assay [4], in assay [6] and in assay [7] was “inactive” in each case. Further, the Potency result in assay [8] and in assay [9] was “inactive” each time.

As to `O=C(Nc1ccccc1)Nc1ccccc1`, the Potency entry in assay [1], in assay [2], in assay [3], in [4], in assay [7] and in assay [8] was “inactive” throughout. Further, the Potency result in assay [9] was “inactive”. The Potency in assay [6] is 1.54 µM (active).

On to `CCCCCCCCCOC(C)=O`, for which the Potency entry in [1], in assay [2], in assay [3], in [4], in [6] and in [7] was “inactive” in each case. For the same compound, the Potency result in [8] and in assay [9] was “inactive” throughout.

With `C/C=C/C=C/CCCCCCCO`, the Potency result in assay [1], in assay [2], in assay [3], in assay [4], in assay [6] and in assay [7] was “inactive” in each case.

As for `CCCCC1C(=O)N(c2ccccc2)N(c2ccc(O)cc2)C1=O` (stereo not drawn), the Potency result in [1], in assay [2] and in assay [3] was “inactive” each time. Moreover, the Potency in assay [10] is 26.6 µM (active); in assay [8], 13.3 µM (active); in assay [9], 16.8 µM (active).

Take `c1cc[c]([Bi]([c]2ccccc2)[c]2ccccc2)cc1`: the Potency result in assay [1], in assay [2], in [3], in assay [4], in assay [6] and in assay [7] was “inactive” each time.

For the compound `CN1C(=O)CC(C)(c2ccccc2)C1=O` (stereo not drawn), the Potency result in [1], in [2], in assay [3], in assay [4], in assay [6] and in [7] was “inactive” each time. Also, the Potency entry in [8] and in assay [9] was “inactive” each time.

In the case of `CC(CCO)CCc1ccccc1` (stereo not drawn), the Potency entry in assay [1], in assay [2], in [3], in [4], in [6] and in assay [7] was “inactive” throughout. Further, the Potency result in assay [8] and in assay [9] was “inactive” each time.

`CC(C)OCC1CO1` (stereo not drawn): the Potency result in assay [1], in assay [2], in [3], in assay [4], in assay [6] and in assay [7] was “inactive” throughout. The Potency entry in [8] was “inactive”.

For the compound `CC(=O)Oc1ccc(C(=C2CCCCC2)c2ccc(OC(C)=O)cc2)cc1`, the Potency result in [1], in assay [2], in assay [3], in [4], in [6] and in [7] was “inactive” throughout. Besides, the Potency result in assay [8] and in assay [9] was “inactive” throughout. Further, the compound was classed as inactive in assay [5].

Take `CCc1nn(CCCN2CCN(c3cccc(Cl)c3)CC2)c(=O)n1CCOc1ccccc1`: the Potency entry in assay [1], in assay [2], in [6], in assay [7] and in assay [9] was “inactive” throughout. Moreover, the Potency in [3] was 26.6 µM (active); in assay [4] it was 11.9 µM (active). Further, the call in [5] was inactive.

Take `CCCCC(CC)COC(=O)COc1ccc(Cl)cc1C` (stereo not drawn): the Potency result in assay [1], in [2], in [3], in [4], in [6] and in [7] was “inactive” each time. Further, the Potency entry in assay [8] and in assay [9] was “inactive” in each case.

For `CN(C)CCOC1=Cc2ccccc2Sc2ccc(Cl)cc21`, the Potency result in assay [1], in [2], in [3], in [4], in [7] and in [9] was “inactive” in each case. Further, the compound was classed as inactive in assay [5].

In the case of `CCN(Cc1cccc(S(=O)(=O)O)c1)c1ccc(C(=C2C=CC(=[N+](CC)Cc3cccc(S(=O)(=O)[O-])c3)C=C2)c2ccccc2)cc1`, the Potency result in assay [1], in assay [2], in assay [3], in assay [4], in assay [6] and in assay [7] was “inactive” throughout. For the same compound, the Potency result in [8] and in assay [9] was “inactive” in each case.

As to `Cc1ccc(S(=O)(=O)NC2CCCCC2)cc1`, the Potency result in [1], in [2], in assay [3], in assay [4], in assay [6] and in assay [7] was “inactive” in each case. For the same compound, the Potency entry in assay [8] and in assay [9] was “inactive” each time.

On to `CC(COc1ccc(C(C)(C)C)cc1)OS(=O)OCCCl` (stereo not drawn), for which the Potency entry in [1], in assay [2], in [3], in [6], in assay [7] and in assay [8] was “inactive” throughout. The Potency result in assay [9] was “inactive”. For the same compound, the Potency in [4] was 1.38 µM (active).

With `CCCCCCCCCCOS(=O)(=O)O`, the Potency result in assay [1], in assay [2], in [3], in assay [4], in [6] and in assay [7] was “inactive” each time. Moreover, the Potency result in assay [8] and in assay [9] was “inactive” in each case.

Consider `Cc1ccc(S)cc1`, for which the Potency result in assay [1], in [2], in assay [3], in assay [4], in assay [6] and in assay [7] was “inactive” in each case. Besides, the Potency entry in [8] and in [9] was “inactive” in each case.

`O=C(CCCCCCC(=O)Nc1ccccc1)NO`: the Potency result in assay [1], in [2] and in assay [3] was “inactive” throughout. For the same compound, in assay [4], the Potency was 3.35 µM (active).

Turning to `CC(=O)Nc1ccccc1C`, the Potency result in [1], in assay [2], in assay [3], in assay [4], in assay [6] and in assay [7] was “inactive” throughout. For the same compound, the Potency result in [8] and in [9] was “inactive” throughout.

`CCCCCC=CCC=CCCCCCCCC(=O)OCC`: the Potency result in assay [1], in [2], in assay [3], in assay [4], in assay [6] and in assay [7] was “inactive” in each case. Besides, the Potency result in assay [8] and in [9] was “inactive” each time. For the same compound, the result in assay [5] was inactive.

`CCCCC(=O)O[C@]1(C(=O)CO)CC[C@H]2[C@@H]3CCC4=CC(=O)CC[C@]4(C)[C@H]3[C@@H](O)C[C@@]21C`: the Potency result in [1], in assay [2], in assay [3], in assay [4], in [6] and in [7] was “inactive” throughout. Moreover, the Potency result in assay [8] and in assay [9] was “inactive” throughout. The compound was classed as inactive in assay [5].
